# Measured values taken from the supplement of paper PMC4466140.
# Assays:
# Test in all cases: SPOT peptide array binding signal intensity (averaged, normalized) (arbitrary units (background-subtracted, floor 0; scale differs between SH3 domains)); higher = stronger binding of the SH3 domain to the peptide
# ScBbc1 = biological target: ScBbc1
# Outline: (§1)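 Peptides were synthetic 15-mers on cellulose membranes, with every cysteine replaced by serine. They were incubated overnight at 4°C with GST-SH3 domains from four yeast species at 10 μg/ml in TBS-based blocking buffer. Binding signal, the replicate-averaged normalized and background-subtracted spot intensity, is in arbitrary units that differ between domains.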
# ScBem1-D1 = biological target: ScBem1-D1
# Outline: as §1
# ScBzz1-D1 = biological target: ScBzz1-D1
# Outline: as §1
# ScBzz1-D2 = biological target: ScBzz1-D2
# Outline: as §1
# ScCyk3 = biological target: ScCyk3
# Outline: as §1
# ScFus1 = biological target: ScFus1
# Outline: as §1
# ScHof1 = biological target: ScHof1
# Outline: as §1
# ScHse1 = biological target: ScHse1
# Outline: as §1
# ScLsb1 = biological target: ScLsb1
# Outline: as §1
# ScLsb2 = biological target: ScLsb2
# Outline: as §1
# ScLsb3 = biological target: ScLsb3
# Outline: as §1
# ScLsb4 = biological target: ScLsb4
# Outline: as §1
# ScMyo3 = biological target: ScMyo3
# Outline: as §1
# ScMyo5 = biological target: ScMyo5
# Outline: as §1
# ScNbp2 = biological target: ScNbp2
# Outline: as §1
# ScPex13 = biological target: ScPex13
# Outline: as §1
# ScRvs167 = biological target: ScRvs167
# Outline: as §1
# ScSho1 = biological target: ScSho1
# Outline: as §1
# ScSla1-D1-D2 = biological target: ScSla1-D1-D2
# Outline: as §1
# ScSla1-D3 = biological target: ScSla1-D3
# Outline: as §1
# SpAbp1-D1 = biological target: SpAbp1-D1
# Outline: as §1
# SpBbc1 = biological target: SpBbc1
# Outline: as §1
# SpBzz1-D1 = biological target: SpBzz1-D1
# Outline: as §1
# SpBzz1-D2 = biological target: SpBzz1-D2
# Outline: as §1
# SpCyk3 = biological target: SpCyk3
# Outline: as §1
# SpHof1 = biological target: SpHof1
# Outline: as §1
# SpHof1-2 = biological target: SpHof1-2
# Outline: as §1
# SpHof1-3 = biological target: SpHof1-3
# Outline: as §1
# SpHse1 = biological target: SpHse1
# Outline: as §1
# SpLsb1 = biological target: SpLsb1
# Outline: as §1
# SpLsb4 = biological target: SpLsb4
# Outline: as §1
# SpMyo1 = biological target: SpMyo1
# Outline: as §1
# SpNbp2 = biological target: SpNbp2
# Outline: as §1
# SpPex13 = biological target: SpPex13
# Outline: as §1
# SpRvs167 = biological target: SpRvs167
# Outline: as §1
# SpSla1-D1-D2 = biological target: SpSla1-D1-D2
# Outline: as §1
# SpSla1-D3 = biological target: SpSla1-D3
# Outline: as §1
binder,measurement,setting,value
LPMNIQPDLPPRKIM,SPOT peptide array binding signal intensity,ScBbc1,7.5
same,SPOT peptide array binding signal intensity,ScBem1-D1,1
same,SPOT peptide array binding signal intensity,ScBzz1-D1,13
same,SPOT peptide array binding signal intensity,ScBzz1-D2,10.5
same,SPOT peptide array binding signal intensity,ScCyk3,9
same,SPOT peptide array binding signal intensity,ScFus1,510
same,SPOT peptide array binding signal intensity,ScHof1,≤ 0
same,SPOT peptide array binding signal intensity,ScHse1,92
same,SPOT peptide array binding signal intensity,ScLsb1,362
same,SPOT peptide array binding signal intensity,ScLsb2,218
same,SPOT peptide array binding signal intensity,ScLsb3,5190
same,SPOT peptide array binding signal intensity,ScLsb4,3270
same,SPOT peptide array binding signal intensity,ScMyo3,14
same,SPOT peptide array binding signal intensity,ScMyo5,0.75
same,SPOT peptide array binding signal intensity,ScNbp2,348
same,SPOT peptide array binding signal intensity,ScPex13,234
same,SPOT peptide array binding signal intensity,ScRvs167,2170
same,SPOT peptide array binding signal intensity,ScSho1,682
same,SPOT peptide array binding signal intensity,ScSla1-D1-D2,192
same,SPOT peptide array binding signal intensity,ScSla1-D3,212
same,SPOT peptide array binding signal intensity,SpAbp1-D1,48
same,SPOT peptide array binding signal intensity,SpBbc1,≤ 0
same,SPOT peptide array binding signal intensity,SpBzz1-D1,362
same,SPOT peptide array binding signal intensity,SpBzz1-D2,5.5
same,SPOT peptide array binding signal intensity,SpCyk3,9.5
same,SPOT peptide array binding signal intensity,SpHof1,21.5
same,SPOT peptide array binding signal intensity,SpHof1-2,18.2
same,SPOT peptide array binding signal intensity,SpHof1-3,11
same,SPOT peptide array binding signal intensity,SpHse1,174
same,SPOT peptide array binding signal intensity,SpLsb1,160
same,SPOT peptide array binding signal intensity,SpLsb4,4630
same,SPOT peptide array binding signal intensity,SpMyo1,75
same,SPOT peptide array binding signal intensity,SpNbp2,59
same,SPOT peptide array binding signal intensity,SpPex13,42.5
same,SPOT peptide array binding signal intensity,SpRvs167,2340
same,SPOT peptide array binding signal intensity,SpSla1-D1-D2,2.5
same,SPOT peptide array binding signal intensity,SpSla1-D3,148
